Screening results as filed in PubChem BioAssay.
HSP90 inh: inhibitors of HSP90 luciferase refolding in rabbit reticulocyte lysate; luciferase refolding luminescence, 3 h; inhibition, % at 5.6 µM; hit rate 0.91% among 290,000; AID 1789;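 active = inhibition above the screen-wide mean plus 3 SD, computed separately per campaign, cut at about 16% in these data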;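 note: 0% = DMSO wells and 100% = 60 µM geldanamycin wells; inhibitors lower the luminescence because luciferase stays unfolded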
PG9 binder: binds the HIV-1 gp120 antibody PG9; TR-FRET gp120-PG9 antibody binding; inhibition, % at 6.7 µM; hit rate 0.43% among 360,000; AID 624416; in the data active = inhibition above about 8.5%
AI-2 QS modul: Vibrio harveyi AI-2 quorum sensing modulation; Vibrio harveyi JMH597 AI-2 luminescence/OD600 ratio, 9 h; stronger effect = lower value; strain lacks LuxN and CqsS sensors; 0 = neutral-control median; activity change, % at 7.5 µM; hit rate 0.4% among 300,000; AID 2094; in the data active = activity change below about -75%, passing the limit was not always enough;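 note: luminescence divided by OD600 gain over 9 h not by final OD600 alone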
SMARCA2 act: increases SMARCA2 function in MMTV reporter cells. MG213 cells, MMTV-luciferase reporter, dexamethasone, overnight. activation, % at 9.1 µM. hit rate 1% among 370,000. AID 652017; in the data active = activation above about 7.8%;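 note: 0% = vehicle wells and 100% = reference activator wells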
HSF1 inhib: HSF1 inhibition. NIH3T3-HGL HSE-luciferase, MG132-induced, luminescence 8 h; stronger effect = lower value. activity change, negative = inhibition, % at 7.5 µM (by protocol). hit rate 0.77% among 300,000;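 active = more than half of replicate wells show activity change below -50%, luminescence cut by over half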;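 note: luciferase reports HSF-1 transcriptional activity via heat shock element; 0% = median of DMSO wells and -100% = zero luminescence signal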
GAA850 FXN act: frataxin GAA850 promoter activation | AID 540364 | hit rate 0.56% among 360,000 | HEK293 lucGAA850 FXN promoter luciferase reporter, 24 h; percent of 10 µM SAHA response | activation, % at 6 µM;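 active = activation above the average of all compounds screened plus 3 SD, cutoff fixed separately per campaign, cut at about 7.5% in these data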;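 note: 0% = DMSO wells and 100% = 10 µM SAHA wells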
* hit, by the source's call; . = not tested or not shown. Compounds with a hit are over-represented: about 3.4% of the library has one in this group of screens.

SMILES | HSP90 inh | PG9 binder | AI-2 QS modul | SMARCA2 act | HSF1 inhib | GAA850 FXN act
O=C(/C=C/c1cc([N+](=O)[O-])ccc1OC(F)F)Nc1cccc([N+](=O)[O-])c1 | 2.8 | 0.3 | 12.6 | 2.1 | -73.2* | 0.8
O=C(Nc1ccc(C(F)(F)F)cc1)OC1CCC12CCC(c1ccccc1)CC2 (stereo unspecified) | . | . | . | -2.2 | . | .
CN1C=CC(=C2C(=O)c3ccccc3C2=O)C=C1 | 11.8 | . | 17.8 | . | -3.3 | .
Cc1ccc(S(=O)(=O)Nc2cccnc2)c(C)c1C | 1.7 | 1.1 | 20.9 | 3.8 | -82.9* | 1.4
COc1ccc(NCc2nnc(SCC(=O)Nc3cccc(C)c3)o2)cc1 | -4.0 | 0.8 | 3.5 | -2.1 | -54.2* | 0.2
CCCCCc1ccc(C2=NNC(=O)CC2)cc1 | -2.0 | -0.1 | -89.5* | 0.7 | 7.6 | 2.1
c1ccc(-c2noc(-c3cccnc3)n2)cc1 | -3.6 | 1.2 | 16.2 | 7.9* | 10.4 | 5.6
COc1ccccc1Oc1ccc2c(c1)C(=O)N(c1ccc(Br)c3cccnc13)C2=O | -0.9 | 1.3 | 26.3 | 1.3 | -74.6* | 0.8
CCCCNC(=S)NNc1c(Cl)cc(Cl)cc1Cl | 3.8 | 1.5 | 11.7 | -3.3 | -72.5* | 0.2
Cc1cc(-c2ccccc2)c2ccc(NC(=O)C(C)(C)C)nc2n1 | 2.8 | -2.5 | -3.5 | -2.4 | -61.9* | -2.2
O=C(NC1CCCCN(Cc2cccc(Cl)c2)C1=O)c1ccccc1 (stereo unspecified) | . | . | . | -1.8 | . | .
Cc1ncoc1C(=O)N1CCCC(C(=O)Nc2cccc(-c3ccc(F)cc3)c2)C1 (stereo unspecified) | 2.1 | 0.5 | -2.3 | -3.6 | 29.9 | -0.3
O=C(CCN1C(=O)/C(=C/c2ccc(F)cc2)SC1=S)NCCCn1ccnc1 | 3.5 | -2.9 | 4.4 | -2.5 | -58.5* | -1.9
CCCCN(C(=O)c1ccc([N+](=O)[O-])s1)c1c(N)n(CCCC)c(=O)[nH]c1=O | . | 0.4 | -1.1 | -2.6 | -61.9* | 0.5
COC(=O)[C@H]1[C@H]2C[C@@H]3c4[nH]c5cc(OC)ccc5c4CCN3C[C@H]2C[C@@H](OC(=O)c2ccc(N)cc2)[C@@H]1OC | 2.1 | -2.8 | 0.9 | 1.1 | -55.5* | -4.3
C[C@@H]1OC(C2CCCCC2)N(C)[C@H]2C[C@H]3c4cc(-c5ccc6c(c5)OCO6)ccc4CCN3C[C@@H]12 (stereo partly specified) | . | . | . | -2.6 | . | .
COc1ccccc1OCc1ccc(C(=O)N(C)C)o1 | 0.7 | 1.5 | -7.2 | -0.7 | 2.8 | 2.8
O=C(CN1C(=O)c2ccccc2S1(=O)=O)Nc1ccccc1 | -3.2 | 0.4 | -1.2 | 0.9 | -65.2* | -0.6
CCC(C)N(C(=O)CNc1nnnn1-c1ccccc1)C(C)CC (stereo unspecified) | . | . | . | -6.3 | . | .
CCOC(=O)c1ccc(NC(=O)CC2COc3ccccc3O2)cc1 (stereo unspecified) | 1.1 | 0.3 | 0.7 | 1.6 | -80.8* | 1.2
COc1cccc(/C=N/NC(=O)c2cnccn2)c1 | -3.5 | -2.2 | 1.4 | 3.3 | -75.7* | 2.6
CCOC(=O)C(=O)Nc1nnc(CCc2ccccc2)s1 | 1.7 | -2.4 | 40.2 | 7.8* | -3.7 | 0.6
CCCC1c2ccc(C)n2CCN1C(=O)Nc1ccc(F)cc1 (stereo unspecified) | 0.8 | -0.3 | 6.0 | 2.7 | -65.9* | 1.5
COCCNC(=O)CCc1nnc(C2(c3ccc(Cl)cc3)CCC2)o1 | -1.7 | -0.2 | 16.0 | 3.6 | -56.1* | 3.9
Cn1nc(C(=O)N2CCN(c3ccccc3F)CC2)c2c1-c1ccccc1S(=O)(=O)C2 | -1.3 | 1.1 | . | -1.3 | 1.5 | -0.2
SMILES | HSP90 inh | PG9 binder | AI-2 QS modul | SMARCA2 act | HSF1 inhib | GAA850 FXN act
COC(=O)C1=C(C)Nc2c(c(=O)n(C)c(=O)n2C)C1c1cccc(O)c1 (stereo unspecified) | -1.1 | -0.4 | 17.0 | -1.8 | -56.6* | 1.4
Cc1nc(SCC(=O)NCc2ccco2)c2oc3ccccc3c2n1 | -2.2 | -1.3 | 15.2 | 0.9 | -5.0 | 3.9
Cc1cc(C)cc(CC(=O)N2CCC2(C)C(=O)NS(=O)(=O)c2cccc(OC(F)F)c2)c1 (stereo unspecified) | . | 0.8 | . | 5.7 | . | -0.1
CC1(C)Cc2nc3sc4c(=O)n(CC(=O)NCc5ccccc5)cnc4c3cc2CO1 | 2.0 | 49.8* | 35.8 | -0.8 | . | -1.8
COc1ccccc1Cc1c(-c2cccc(Cl)c2)nc2c3ccccc3ccn12 | . | 0.4 | . | 2.5 | . | .
COc1cccc(-c2noc(Cn3nc(C)c([N+](=O)[O-])c3C)n2)c1 | -6.9 | -1.4 | -10.6 | -1.9 | 2.5 | 1.8
